Measurements: PMC5540273 (PLoS ONE, 2017)

Key:
Settings in all cases: concentration: 1 μM, replicates: in singlicate; n = 1
[1] = tested on: T1, RSK4(Kin.Dom.1-N-terminal)
T1 construct: gene RPS6KA6

[2] = tested on: T2, RSK4(Kin.Dom.2-C-terminal)
T2 construct: gene RPS6KA6

S6K1 = tested on: S6K1
SBK1 = tested on: SBK1
SGK2 = tested on: SGK2
SGK3 = tested on: SGK3
SGK = tested on: SGK
SIK2 = tested on: SIK2
SIK = tested on: SIK
SLK = tested on: SLK
SNARK = tested on: T3, SNARK
T3 construct: gene NUAK2

SNRK = tested on: SNRK
SRC = tested on: SRC
SRMS = tested on: SRMS
SRPK1 = tested on: SRPK1
SRPK2 = tested on: SRPK2
SRPK3 = tested on: SRPK3
STK16 = tested on: STK16
STK33 = tested on: STK33
STK35 = tested on: STK35
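Note: KINOMEscan kinase panel screen.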

Row | SMILES | %Inh [1] [%] | %Inh [2] [%] | %Inh (S6K1) [%] | %Inh (SBK1) [%] | %Inh (SGK2) [%] | %Inh (SGK3) [%] | %Inh (SGK) [%] | %Inh (SIK2) [%] | %Inh (SIK) [%] | %Inh (SLK) [%] | %Inh (SNARK) [%] | %Inh (SNRK) [%] | %Inh (SRC) [%] | %Inh (SRMS) [%] | %Inh (SRPK1) [%] | %Inh (SRPK2) [%] | %Inh (SRPK3) [%] | %Inh (STK16) [%] | %Inh (STK33) [%] | %Inh (STK35) [%]
1 | CN1CCN(Cc2ccc(NC(=O)Nc3ccc(N(C)c4ccnc(Nc5ccc(CS(C)(=O)=O)cc5)n4)cc3)cc2)CC1.Cl [GW827654] | 6 | 57 | 17 | 0 | 58 | 21 | 53 | 15 | 22 | 97.3 | 59 | 10 | 3 | 0 | 92.3 | 31 | 82 | 80 | 0 | 18
2 | CS(=O)(=O)c1cccc(CNc2nc(Nc3ccc4c(c3)CCC(=O)N4)ncc2C(F)(F)F)c1 | 85 | 0 | 16 | 67 | 0 | 2 | 27 | 23 | 0 | 20 | 81 | 0 | 0 | 0 | 72 | 0 | 3 | 93.2 | 0 | 0
3 | Cn1cc(-c2ccc3c(c2)CCN3C(=O)Cc2cc(F)cc(C(F)(F)F)c2)c2c(N)ncnc21 [GSK2635225] | 0 | 0 | 9 | 7 | 0 | 8 | 1 | 0 | 0 | 41 | 10 | 0 | 29 | 0 | 18 | 0 | 2 | 20 | 0 | 0
4 | CC(C)c1nc(-c2ccc(F)c(NS(=O)(=O)c3c(F)cccc3F)c2)c(-c2ccnc(Nc3ccc(N4CCOCC4)nc3)n2)s1 [GSK1804250] | 0 | 16 | 3 | 25 | 8 | 20 | 25 | 88 | 99.5 | 91.4 | 17 | 0 | 100 | 99.9 | 54 | 0 | 18 | 39 | 8 | 74
5 | Cl.O=C(Nc1ccc(Oc2ccc3[nH]c(NC(=O)c4ccco4)nc3c2)cc1)Nc1cc(C(F)(F)F)ccc1F [GW683134] | 0 | 13 | 45 | 3 | 14 | 0 | 0 | 0 | 0 | 83 | 0 | 0 | 23 | 0 | 51 | 0 | 100 | 0 | 76 | 6
6 | NCCC(NC(=O)c1cc(Br)c(-c2ccnc3[nH]ccc23)s1)c1ccccc1.O=C(O)C(F)(F)F.O=C(O)C(F)(F)F (stereo not shown) [GSK1307810] | 53 | 4 | 48 | 66 | 67 | 64 | 78 | 0 | 0 | 16 | 90.2 | 0 | 0 | 0 | 81 | 36 | 83 | 63 | 90 | 20
7 | CCNc1nccc(-c2c(-c3ccc(F)cc3)ncn2C2CCN(C)CC2)n1 | 13 | 64 | 0 | 0 | 5 | 0 | 14 | 8 | 0 | 13 | 0 | 0 | 9 | 0 | 16 | 0 | 0 | 31 | 2 | 0
8 | CN(c1ccc(NC(=O)N2CCN(CCCN3CCOCC3)CC2)cc1)c1ccnc(Nc2ccc(CS(C)(=O)=O)cc2)n1.Cl [GW830899] | 0 | 0 | 0 | 0 | 0 | 0 | 0 | 9 | 8 | 47 | 0 | 0 | 10 | 0 | 56 | 9 | 46 | 74 | 0 | 88
